Assay results published in PubChem BioAssay (NCI).
This is part of a sample that, as a whole, favours compounds with a hit. Of some 83,000 tested, about 20% had one in any assay.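 96-well plates, one dose, 48 hours. Percent growth reported; active if below 10.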 Values without a mark were called inactive. Active and inactive are the calls of the source.

What follows are compounds tested on NCI-H460 lung (assay: NCI-60 one-dose screen, 48 h (100 = growth as untreated, 0 = no growth, -100 = all killed)). Conditions: 10 µM unless noted.
For `Cn1cc(-c2ccc3c(Nc4cccc(NC(=O)Nc5cccc(F)c5)c4)ncnc3c2)cn1`, the growth was 29.1%. Compound `CC(C)(C)n1cc(-c2ccnc(NCCNS(=O)(=O)c3ccc(C(F)(F)F)cc3)c2)c(-c2ccccc2)n1` has a growth of 93.8%. Compound `Cc1nn(C)c2ncnc(Nc3ccccc3Br)c12` has a growth of 106%. For `COc1ccc(C(=O)C2OC3=C(C(=O)CC(C)(C)C3)C2c2cccc(Oc3ccccc3)c2)cc1` (stereo not drawn), the growth was 96.9%. In the case of `O=C(Nc1ccc2[nH]ncc2c1)c1csc(Nc2ccccc2)n1`, the growth is reported as 11.9%. In the case of `c1ccc(-c2cn3nc(-c4c[nH]c5ccccc45)sc3n2)cc1`, the growth is reported as 89.2%. `COc1cc(OCc2cccc(-c3ccccc3)c2C)cc(OC)c1CN1CCCCC1C(=O)NCCOCCOCCN` (stereo not drawn) showed a growth of 41.8%. Compound `COc1cc(OC)cc(C(=O)Nc2cnc(Nc3ccc(N4CCOCC4)nc3)nc2Oc2ccc(C(F)(F)F)cc2)c1` has a growth of 31.1%. Compound `Cc1ccc(-c2nc(C#N)c(S(=O)(=O)n3nc(C)cc3N)o2)cc1` has a growth of 99.7%. `CCN1CCN(CCOc2ccc(CNc3ccc4nc(CCC5CCCCC5)[nH]c4c3)cc2)CC1` showed a growth of 42.8%. `COc1ccc(NC(=O)c2ccc(NC3=C(c4ccc(Cl)cc4)C(=O)NC3=O)cc2)cc1` showed a growth of 90.6%. `CC(=O)OCCOc1cc(Cl)c(Cl)cc1Cl` was tested, and the growth was 109%. `Oc1ccc(C(c2ccc(O)cc2)c2ccc(Cl)cn2)cc1` gave a growth of 103%. `CCCS(=O)(=O)Nc1cccc(Nc2ncnc3cc(NC(=O)CCl)ccc23)c1Cl` was tested, and the growth was -41.1% (active). For `c1ccc2c(-c3cnn4cc(-c5ccc(N6CCNCC6)cc5)cnc34)ccnc2c1`, the growth was -70% (active). `COc1ccc(C(=O)/C=C/c2ccc(C)cc2)cc1S(N)(=O)=O` was tested, and the growth was 53.5%. `O=C(OCC(O)(CO)C(=O)NC12CC3CC(CC(C3)C1)C2)c1ccc(Cl)cc1` (stereo not drawn) showed a growth of 105%. In the case of `O=C(Nc1cccc(Cn2c(=O)[nH]c3ccc(Oc4ncccn4)cc3c2=O)c1)c1cccc(Cl)c1`, the growth is reported as 57.7%. With `Cn1ccnc1C(=O)/C=C/c1ccc(C(=O)Nc2ccccc2F)cc1` the growth was -0.603% (active). Work on `O=C(Oc1ccccc1)c1cc(O)c(O)c(O)c1` yielded a growth of 28%. In the case of `CN(C)CCOc1ccc(/C(=C(/CCCCCCCCCC[P+](c2ccccc2)(c2ccccc2)c2ccccc2)c2ccccc2)c2ccccc2)cc1`, the growth is reported as -79.2% (active). Compound `Clc1nc(N2CCC[N+]3(CC2)CC[N+]2(CCCNCC2)CC3)nc(N2CCC[N+]3(CC2)CC[N+]2(CCCNCC2)CC3)n1` (stereo not drawn) has a growth of 76.8%. Compound `Clc1ccc(C2=Nn3c(nnc3-c3cc(Cl)cc(Cl)c3Cl)SC2)cc1` has a growth of 16.4%. Work on `COc1ccc(C(=O)/C=C/Nc2cc(-c3ccccc3)nn2-c2ccccc2)cc1` yielded a growth of 98%. Work on `COc1cc(C2=Nc3c(N)nc(N)nc3NC(c3cccc(Nc4ccnc5cc(C(F)(F)F)ccc45)c3)C2)cc(OC)c1OC` (stereo not drawn) yielded a growth of 72.5%. For `CC(=O)O[C@H]1CC[C@@]2(C)C(=CC[C@@H]3[C@@H]2CC[C@]2(C)C(Cl)=C(c4nc5ccc(Cl)cn5c4NC(C)(C)C)C[C@@H]32)C1`, the growth was 99.9%. Compound `COc1ccc(C2=NN3C(C2)c2cc(Br)ccc2OC3c2ccncc2)cc1` (stereo not drawn) has a growth of 59.4%. Compound `COc1cc(-c2c(-c3ccccc3)c[nH]c2C(=O)NCCCO)c(OC)c2c1OCO2` has a growth of 110%. With `CC(C)(C)c1ccc(C(=O)Nc2sc3c(c2C#N)CCC(=O)C3)cc1` the growth was 1.59% (active). `COc1ccc(Nc2nccc(Nc3ccc4[nH]ncc4c3)n2)cc1` gave a growth of 24.9%. In the case of `COc1ccc(-c2nc(SCCC(C)C)nc(N/N=C(/C)c3ccc(N)cc3)c2C#N)cc1`, the growth is reported as 101%. `Nc1cc(-c2ccc(Cl)cc2)nn1-c1nc(-c2ccc(Br)cc2)cs1` gave a growth of 105%. With `FC(F)(F)c1cc(N2CCCCC2)nc(NCCCNc2ccnc3cc(Cl)ccc23)n1` the growth was 74.4%. Work on `CCOC(=O)C1=C(c2ccccc2)N=C2SC=C(c3cccc([N+](=O)[O-])c3)N2C1c1ccc(O)cc1` (stereo not drawn) yielded a growth of 101%. Work on `COc1ccccc1-c1nc2ccc3[nH]ncc3c2c2c1CCCC2` yielded a growth of 82.5%. With `C=C(C)Cn1c(SCC(=O)c2cccs2)nc2sc3c(c2c1=O)CCCC3` the growth was 8.41% (active). Compound `COC(=O)c1nc(-c2ccccc2)oc1S(=O)(=O)N1CCN(c2ccc(OC)cc2)CC1` has a growth of 98.5%. `CCN(CC)CCCNc1cc(OC)cc2cccnc12` showed a growth of 105%. `CC(C)n1nc(-c2ccc3oc(N)nc3c2)c2c(N)ncnc21` was tested, and the growth was 5.28% (active).

Each compound was assayed on HOP-92 NSCLC in the same assay as above. Conditions: 10 µM unless noted.
`Cn1cc(-c2ccc3c(Nc4cccc(NC(=O)Nc5cccc(F)c5)c4)ncnc3c2)cn1` gave a growth of 53.6%. For `CC(C)(C)n1cc(-c2ccnc(NCCNS(=O)(=O)c3ccc(C(F)(F)F)cc3)c2)c(-c2ccccc2)n1`, the growth was 3.62% (active). In the case of `Cc1nn(C)c2ncnc(Nc3ccccc3Br)c12`, the growth is reported as 104%. `COc1ccc(C(=O)C2OC3=C(C(=O)CC(C)(C)C3)C2c2cccc(Oc3ccccc3)c2)cc1` (stereo not drawn) showed a growth of 76.4%. In the case of `O=C(Nc1ccc2[nH]ncc2c1)c1csc(Nc2ccccc2)n1`, the growth is reported as 77.9%. Work on `c1ccc(-c2cn3nc(-c4c[nH]c5ccccc45)sc3n2)cc1` yielded a growth of 75.5%. `COc1cc(OCc2cccc(-c3ccccc3)c2C)cc(OC)c1CN1CCCCC1C(=O)NCCOCCOCCN` (stereo not drawn) was tested, and the growth was 46.4%. For `COc1cc(OC)cc(C(=O)Nc2cnc(Nc3ccc(N4CCOCC4)nc3)nc2Oc2ccc(C(F)(F)F)cc2)c1`, the growth was 86.7%. `Cc1ccc(-c2nc(C#N)c(S(=O)(=O)n3nc(C)cc3N)o2)cc1` was tested, and the growth was 72.8%. For `CCN1CCN(CCOc2ccc(CNc3ccc4nc(CCC5CCCCC5)[nH]c4c3)cc2)CC1`, the growth was 22.4%. `COc1ccc(NC(=O)c2ccc(NC3=C(c4ccc(Cl)cc4)C(=O)NC3=O)cc2)cc1` showed a growth of 102%. For `CC(=O)OCCOc1cc(Cl)c(Cl)cc1Cl`, the growth was 82.3%. For `Oc1ccc(C(c2ccc(O)cc2)c2ccc(Cl)cn2)cc1`, the growth was -8.51% (active). In the case of `CCCS(=O)(=O)Nc1cccc(Nc2ncnc3cc(NC(=O)CCl)ccc23)c1Cl`, the growth is reported as -85.9% (active). With `c1ccc2c(-c3cnn4cc(-c5ccc(N6CCNCC6)cc5)cnc34)ccnc2c1` the growth was -59.2% (active). For `COc1ccc(C(=O)/C=C/c2ccc(C)cc2)cc1S(N)(=O)=O`, the growth was 41.2%. `O=C(OCC(O)(CO)C(=O)NC12CC3CC(CC(C3)C1)C2)c1ccc(Cl)cc1` (stereo not drawn) was tested, and the growth was 101%. `O=C(Nc1cccc(Cn2c(=O)[nH]c3ccc(Oc4ncccn4)cc3c2=O)c1)c1cccc(Cl)c1` showed a growth of 75.4%. Work on `Cn1ccnc1C(=O)/C=C/c1ccc(C(=O)Nc2ccccc2F)cc1` yielded a growth of 16.2%. For `O=C(Oc1ccccc1)c1cc(O)c(O)c(O)c1`, the growth was 79.6%. `CN(C)CCOc1ccc(/C(=C(/CCCCCCCCCC[P+](c2ccccc2)(c2ccccc2)c2ccccc2)c2ccccc2)c2ccccc2)cc1` was tested, and the growth was -84.3% (active). For `Clc1nc(N2CCC[N+]3(CC2)CC[N+]2(CCCNCC2)CC3)nc(N2CCC[N+]3(CC2)CC[N+]2(CCCNCC2)CC3)n1` (stereo not drawn), the growth was 131%. Compound `Clc1ccc(C2=Nn3c(nnc3-c3cc(Cl)cc(Cl)c3Cl)SC2)cc1` has a growth of 55.6%. `COc1ccc(C(=O)/C=C/Nc2cc(-c3ccccc3)nn2-c2ccccc2)cc1` was tested, and the growth was 80.8%. For `COc1cc(C2=Nc3c(N)nc(N)nc3NC(c3cccc(Nc4ccnc5cc(C(F)(F)F)ccc45)c3)C2)cc(OC)c1OC` (stereo not drawn), the growth was 47.9%. With `CC(=O)O[C@H]1CC[C@@]2(C)C(=CC[C@@H]3[C@@H]2CC[C@]2(C)C(Cl)=C(c4nc5ccc(Cl)cn5c4NC(C)(C)C)C[C@@H]32)C1` the growth was 15.6%. With `COc1ccc(C2=NN3C(C2)c2cc(Br)ccc2OC3c2ccncc2)cc1` (stereo not drawn) the growth was 82.7%. In the case of `COc1cc(-c2c(-c3ccccc3)c[nH]c2C(=O)NCCCO)c(OC)c2c1OCO2`, the growth is reported as 97%. In the case of `CC(C)(C)c1ccc(C(=O)Nc2sc3c(c2C#N)CCC(=O)C3)cc1`, the growth is reported as -25% (active). For `COc1ccc(Nc2nccc(Nc3ccc4[nH]ncc4c3)n2)cc1`, the growth was -1.08% (active). `COc1ccc(-c2nc(SCCC(C)C)nc(N/N=C(/C)c3ccc(N)cc3)c2C#N)cc1` was tested, and the growth was 96.8%. In the case of `Nc1cc(-c2ccc(Cl)cc2)nn1-c1nc(-c2ccc(Br)cc2)cs1`, the growth is reported as 90%. Work on `FC(F)(F)c1cc(N2CCCCC2)nc(NCCCNc2ccnc3cc(Cl)ccc23)n1` yielded a growth of 32.9%. In the case of `CCOC(=O)C1=C(c2ccccc2)N=C2SC=C(c3cccc([N+](=O)[O-])c3)N2C1c1ccc(O)cc1` (stereo not drawn), the growth is reported as 90.1%. `COc1ccccc1-c1nc2ccc3[nH]ncc3c2c2c1CCCC2` showed a growth of 70.5%. Work on `C=C(C)Cn1c(SCC(=O)c2cccs2)nc2sc3c(c2c1=O)CCCC3` yielded a growth of 92.4%. `COC(=O)c1nc(-c2ccccc2)oc1S(=O)(=O)N1CCN(c2ccc(OC)cc2)CC1` was tested, and the growth was 60%. `CCN(CC)CCCNc1cc(OC)cc2cccnc12` was tested, and the growth was 124%. With `CC(C)n1nc(-c2ccc3oc(N)nc3c2)c2c(N)ncnc21` the growth was -40% (active).
